Calb FLC – affects C. albicans growth with fluconazole | C. albicans CaCi-2 (fluconazole-resistant clinical isolate) + fluconazole, Alamar Blue growth, 48 h | growth inhibition, % (no concentration beside the values) | 300,000 tested, 0.57% active | AID 1979;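 active = growth inhibition above about 58% in most replicates, limit read from the data, passing the limit was not always enough; inconclusive = exactly half the replicates above a set limit; inactive = most replicates below a set limit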;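 note: all wells also contain fluconazole at 8 µg/ml as a sub-toxic cotreatment; 0% = median of DMSO wells and 100% = median of geldanamycin control wells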
697 NFkB inh – inhibitors of the PMA/ionomycin-induced NF-kB reporter in 697 B cells. AID 435022. 697 B-cell NF-kB luciferase reporter, 16 h. 330,000 tested, 0.33% active. inhibition, % at 4 µM; in the data active = inhibition above about 35%
Shn3 3UTR inh – inhibitors of Schnurri-3 3'UTR reporter in osteoblasts; Clone20 osteoblast Shn3 3'UTR firefly luciferase, 24 h; 360,000 tested, 0.52% active; inhibition, % at 12.5 µM;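 active = mean inhibition of at least 75% with every replicate also reaching 75%; inconclusive = mean inhibition at least 75% but some replicate below; inactive = mean inhibition below 75%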;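 note: 0% = median of neutral control wells and 100% = pilot-screen positive control compound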
Jurkat NFkB inh – inhibitors of the PMA/ionomycin-induced NF-kB reporter in Jurkat cells; PMA/ionomycin-induced NF-kB luciferase reporter, luminescence; inhibition, % at 4 µM; 330,000 tested, 0.53% active; AID 435003; in the data active = inhibition above about 50%
Beta apoptosis – blocks beta cell apoptosis; INS-1E cytokine-induced death, ATP luminescence, 48 h; percent of positive-control rescue, neutral wells zero; protection from apoptosis, % (no concentration beside the values); 300,000 tested, 0.8% active; AID 435005;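 active = Every replicate reaches about 75%, or at least half do and their mean reaches it too, limit read from the data; inconclusive = At least half of replicates reach the limit but their mean does not; inactive = Under half of replicates reach the limit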;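 note: 0% = cytokine-treated negative control wells and 100% = positive control rescue; higher means more ATP so stronger rescue from cytokine killing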
Starred values were filed as active, the others as inactive; ? = inconclusive; . = not tested or not shown. An excerpt weighted towards active compounds, which were near 2% of everything screened.

SMILES | Calb FLC | 697 NFkB inh | Shn3 3UTR inh | Jurkat NFkB inh | Beta apoptosis
Cc1ccccc1S(=O)(=O)NC(=O)C1(C)CCN1C(=O)COc1ccc(Cl)cc1 (configuration not stated) | . | . | -25 | . | .
CC(C)(C)c1ccc(SCC(N)=O)cc1 | 81* | 14 | -21 | 7 | -7
COc1ccc(CCNC(=O)N2c3ccccc3Sc3ccccc32)cc1 | 19 | -6 | 61 | 13 | 7
CN(CC(=O)Nc1cccc(F)c1)CC(=O)Nc1cc(S(=O)(=O)N2CCOCC2)ccc1Cl | . | -10 | 11 | -11 | 8
Cn1cc(CC(=O)NCc2ccc(F)cc2)c2ccccc21 | 12 | 19 | -19 | -30 | -9
N#C/C(=C\c1ccc(O)c(O)c1)C(=O)Nc1cccc2ncccc12 | 97* | 3 | 31 | 11 | -4
Cc1ccc(-n2c(CC#N)n[nH]c2=S)c(C)c1 | 12 | 6 | -1 | -5 | 0
O=C(Oc1cc2oc(=O)cc(-c3ccccc3)c2cc1Cl)C1CCCCC1 | 77* | 19 | -5 | -4 | 1
CC(C)C[C@H]1CN=C(Nc2ccccc2)N1CC1CCC(C(C)(C)C)CC1 (some centres not stated) | . | -16 | -32 | 42 | 111*
Cc1c(Nc2cc(Cl)c3nonc3c2[N+](=O)[O-])c(=O)n(-c2ccccc2)n1C | . | 10 | 96* | 18 | .
Cc1ccc(-n2ncc3c2CC(C)(C)CC3NC(=O)c2c(C)noc2C)cc1 (configuration not stated) | 16 | -23 | 2 | -4 | 3
CN(C)c1ncnc2c1ccn2C1OC(CO)C(O)C1O (configuration not stated) | . | . | 88* | . | .
COc1cc(Nc2nc(-c3ccccc3)c3cc(C)ccc3n2)cc(OC)c1OC | 26 | 7 | 84* | 7 | 7
CCc1ccc(-n2c(O)c(C=NCCN(CC)CC)c(=O)[nH]c2=O)cc1 | . | . | 96* | . | .
O=C(CC1C[C@H](C(=O)N2CCOCC2)[C@@]2(CCC3CCCC3)c3[nH]c4ccccc4c3CCN2C1=O)NCCC1=CCCCC1 (some centres not stated) | . | 4 | -12 | 7 | 5
CN(C1(C)CCS(=O)(=O)C1)S(=O)(=O)c1ccc2ccccc2c1 (configuration not stated) | 2 | -1 | -2 | 10 | -6
CCCCOC(=O)Nc1ccc(N2CCOCC2)cc1 | 17 | -48 | -40 | -50 | -4
CC(c1ccccc1)n1c(SCC(=O)Nc2ccccc2)n[nH]c1=O (configuration not stated) | 3 | -13 | 0 | 7 | .
Cc1ccc(/C=C2/NC(=O)N(Cc3ccccc3)C2=O)o1 | -4 | -42 | 22 | -20 | 0
CCOC(=O)C1=C(CC)Nc2ccccc2N=C1NC(=O)c1ccc(OC)c(S(=O)(=O)N2CCOCC2)c1 | . | . | 8 | . | .
C=C(C)CSc1[nH]c(=O)cc(C)c1C#N | 86* | 2 | -10 | 0 | 4
c1ccc(-c2nc(N3CCCCCC3)c3ccccc3n2)nc1 | -3 | -10 | 80 | 8 | 123*
O=C(/C=C/c1ccc(Cl)cc1)c1ccc([N+](=O)[O-])o1 | -5 | -11 | 97* | 12 | 115*
Cc1ccc(-n2c(SCC(=O)N3CCCc4ccccc43)nnc2-c2cccnc2)c(C)c1 | 3 | 4 | -4 | 7 | -1
CC(C)c1ccc(NC(=O)Nc2nc(C(C)N)cs2)cc1 (configuration not stated) | . | . | -12 | . | .
SMILES | Calb FLC | 697 NFkB inh | Shn3 3UTR inh | Jurkat NFkB inh | Beta apoptosis
Cc1ccc(NC(=O)/C=C/c2ccc3c(c2)OCO3)nc1 | -2 | -93 | -114 | -104 | -5
O=C(N/N=C/c1sc2ccccc2c1O)c1cccc2ccccc12 | 88* | . | 70 | . | 97*
CCCc1cc(=O)[nH]c(SC(C)C(=O)N2c3ccccc3CC2C)n1 (configuration not stated) | . | 25 | 12 | -8 | -6
Cc1nc(NC(=O)C23CC4CC(CC(C4)C2)C3)sc1Cc1ccc2c(c1)OCO2 | 17 | -36 | 16 | -8 | 102*
O=C(Nc1ccc(OC(F)F)c(Cl)c1)C(c1ccccc1)c1ccccc1 | -12 | -6 | -13 | -9 | 95*
O=C(O)C[C@H](O)C[C@H](O)/C=C/c1c(C2CC2)nc2ccccc2c1-c1ccc(F)cc1 | 103* | . | . | . | .
Cc1ccc(N/N=C(\C#N)C(=N)N2CCOCC2)cc1 | -12 | -17 | -75 | -61 | -3
CC(=O)Nc1cccc(NC(=O)C2CCCN2C(=O)Nc2ccc(Cl)cc2)c1 (configuration not stated) | 114* | 0 | -12 | 6 | -4
Cc1ccc2nc(-c3ccncc3)cc(-c3ccccc3)c2c1 | -7 | 9 | -12 | 15 | 7
COc1ccc(C(C(=O)NCc2ccc(F)cc2)N(C(=O)c2csnn2)C2CC2)cc1 (configuration not stated) | 22 | -4 | 0 | 0 | -3
Cc1cccc(CCNC(=O)c2oc3c(C)c(C)ccc3c2C)n1 | 14 | -5 | 16 | 4 | .
O=C1NN(c2ccc(Cl)c(Cl)c2)C(=O)/C1=C/c1ccc(-c2ccccc2C(=O)O)o1 | 81* | 2 | -9 | -26 | 1
c1csc(-c2csc3ncnc(NCCCN4CCOCC4)c23)c1 | -4 | -38 | 79 | 15 | 76*
CCCNc1nc2c(c(=O)n(C)c(=O)n2C)n1Cc1cccc(C)c1 | -9 | -9 | 96* | 28 | 37
COc1cccc(OCCn2cc(C(C)=O)c3ccccc32)c1 | -5 | -21 | 87* | 34 | 39
COc1ccccc1C(NC(C)=O)c1cc(Cl)c2cccnc2c1O (configuration not stated) | -6 | -13 | ? | 3 | 94*
CC(C)(C)OC(=O)N1C[C@H](O)C[C@H]1C(=O)OCC(=O)c1ccc([N+](=O)[O-])cc1 | 4 | -4 | 8 | -5 | 6
C=CCCC(=O)N1C[C@H]2CON(C)[C@H]2C[C@H]1c1ccc(-n2ccnc2)cc1 | . | . | 3 | . | .
Nc1nc(-c2ccccn2)nc(N)c1Cc1c(F)cccc1Cl | ? | -10 | 77 | -17 | 96*
C=CCOC(=O)C1=C(C)N=C2SCCC(=O)N2C1c1cccs1 (configuration not stated) | -3 | 1 | 92* | 3 | -3
COc1ccc2c(c1)/C(=C\c1cccc(/C=C3/C(=O)Nc4ccc(OC)cc43)n1)C(=O)N2 | . | . | 96* | . | .
COc1ccc(N/N=C(\C#N)C(=N)N2CCCCC2)cc1 | -1 | -54 | -31 | -44 | -3
Oc1c(Br)cc(Br)cc1/C=N/Nc1ccc(Cl)nn1 | 83* | . | 95* | . | 98*
